Consider 28 compounds from PubChem BioAssay (NCI).

Molecules are shown by their SMILES. Compounds without any hit were thinned out: in the full panel of roughly 83,000, 20% have a hit.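 Step 1: grow cells in 96-well plates. Step 2: add test compound at a single concentration. Step 3: incubate 48 h. Step 4: record percent growth.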 Active and inactive are the calls of the source. How the source made its calls: active means growth percent below 10; inactive means the rest.

For this experiment, the system named is A498 renal. Nature of the experiment: NCI-60 one-dose screen, 48 h (100 = growth as untreated, 0 = no growth, -100 = all killed). To be noted: 10 µM unless noted.
Regarding `O=C(O)C(O)C(O)C(=O)O.[NH-]C1CCCCC1[NH-].[Pt+2]` (stereo not drawn), the growth was 125% (inactive).
Turning to `Cc1ccc(Nc2c(C(N)=O)cnc3ccc(-c4csc(N)n4)cc23)cc1`, the growth is 73.3% (inactive).
With `CC(C)(C)n1cc(-c2ccnc(NCCNS(=O)(=O)c3ccccc3)c2)c(-c2cccc(O)c2)n1`, the growth was 55.1% (inactive).
Consider `CC/C(Cc1ccccc1)=C(/c1ccc(O)cc1)c1ccc(OCCN2CCCC2)cc1`, for which the growth was 54.9% (inactive).
Take `O=C(NC(Cc1ccccc1)C(=O)CCl)OCc1ccccc1` (stereo not drawn): the growth is 98.7% (inactive).
As to `CCCCCC(=O)N(CCCC)CCCC`, the growth is 127% (inactive).
The result for `COc1cccc(/C=C2/C(=O)N(Cc3ccco3)SC2=S)c1OC` reads 102% (inactive).
The result for `COc1ccc(-c2cc(/C=C3\C(=O)Nc4ccc(Cl)cc43)[nH]n2)cc1` reads 65.7% (inactive).
For the compound `CCOC(=O)C(C#N)C1CCCCC1` (stereo not drawn), the growth is 117% (inactive).
For the compound `CC(C)[C@H]1COC(=O)N1[C@@H]1C(=O)N([C@@H](CCC(=O)N2CCN(C3CCCC3)CC2)C(=O)N[C@@H]2CCCc3ccccc32)[C@@H]1/C=C/c1cccc(Br)c1`, the growth is 0.642% (active).
As to `Nc1ccc(N2CCOCC2)cc1`, the growth is 103% (inactive).
As for `COc1cccc(/C=C\C(=O)c2ccccc2)c1`, the growth was 93.8% (inactive).
With `NS(=O)(=O)c1ccc(-n2ncc3c(=O)[nH]c(CN4CCN(c5cc6c(cc5F)c(=O)c(C(=O)O)cn6C5CC5)CC4)nc32)cc1`, the growth was 102% (inactive).
Consider `COc1cc(C2CC(=O)Nc3c2c(C)nn3-c2nc3ccccc3[nH]2)cc(OC)c1OC` (stereo not drawn), for which the growth is 78.2% (inactive).
For `N=S(=O)(NC(=O)c1ccc(Cl)cc1Cl)c1ccc(Br)s1` (stereo not drawn), the growth is 61.2% (inactive).
Take `COc1ccc(CN(c2ccc(C)cc2)C2OC(=O)c3ccccc32)cc1OC` (stereo not drawn): the growth is 79.4% (inactive).
On to `c1c2c(cc3c1OCO3)Cc1cc3c(cc1Cc1cc4c(cc1C2)OCO4)OCO3`, for which the growth was 107% (inactive).
Turning to `CC1(C)CC(C(=O)OCCCCCCCCCCC[P+](c2ccccc2)(c2ccccc2)c2ccccc2)C(C)(C)N1O` (stereo not drawn), the growth was -94.8% (active).
In the case of `COc1ccc(/C(=C/c2ccc3ccccc3c2)c2nn[nH]n2)cc1OC`, the growth is 14.5% (inactive).
For `Cc1cccc(NC(=O)c2sc3nc4c(cc3c2N)C(=O)CCC4)c1`, the growth is -12.2% (active).
Next, `CS(CCCCN=C=S)=NC(=O)c1c(F)c(F)c(F)c(F)c1F` (stereo not drawn): 112% (inactive); `COC1C/C(=N\O)C2OC(c3ccccc3)OCC2O1` (stereo not drawn): 89.9% (inactive).
The result for `O=C1Nc2ccccc2/C1=C/C(=N/c1nnc(-c2ccccc2)s1)c1ccccc1` reads 106% (inactive); that for `COc1ccc(N(Cc2cc(OC)c(OC)c(OC)c2)C2OC(=O)c3ccccc32)cc1` (stereo not drawn), 14% (inactive).
For `Cc1csc2ccc(Cl)cc12`, the growth was 119% (inactive).
As for `CC(=O)OCC1OC(OC2=C(CC=C(Cl)Cl)C(=O)c3ccccc3C2=O)C(OC(C)=O)C(OC(C)=O)C1OC(C)=O` (stereo not drawn), the growth was 75.4% (inactive).
Consider `O=C(/C=C/c1ccc(B(O)O)cc1)/C=C/c1ccc(B(O)O)cc1`, for which the growth was 71.1% (inactive).
Turning to `Cc1cc2cc3cc(C)c(N(C)C)cc3[n+](C)c2cc1N(C)C`, the growth was 56.9% (inactive).
